Compound activity: PubChem BioAssay, National Center for Advancing Translational Sciences (NCATS)
SNCA viab count: counter-screen for SNCA expression inhibitors: cell viability. Potency, µM (series often up to 57.1 µM), inactives show at the highest dose activity change, negative = cytotoxicity, usual class: cytotoxic. AID 1671193. HEK-293-SNCA-luc viability, GF-AFC fluorescence, 24 h. 0.12% of 150,000 active;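 note: potency is the fitted concentration of half-maximal effect; 0% = DMSO-treated cells and -100% = medium-only wells without cells; nearly all actives have a fitted effect of over 30% in size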
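HEK-293-SNCA-luc cells (1500/well) plated 24 h, then exposed 24 h to a dilution series; GF-AFC added 30 min at 37C, fluorescence 405/540 nm; normalised to medium-only and DMSO wells, Hill fit.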
IP6K1 inhibitor: inhibitors of human IP6K1. Q92551. IP6K1 kinase, ADP-Glo luminescence, 2 h; active compounds read low. activity change, % (series mostly up to about 58 µM). 0.81% of 140,000 active; in the data active = activity change below about -25%; note: % is set by controls: 0 for no effect and ±100 for the full control effect
Target sequence (Q92551 whole entry, looked up): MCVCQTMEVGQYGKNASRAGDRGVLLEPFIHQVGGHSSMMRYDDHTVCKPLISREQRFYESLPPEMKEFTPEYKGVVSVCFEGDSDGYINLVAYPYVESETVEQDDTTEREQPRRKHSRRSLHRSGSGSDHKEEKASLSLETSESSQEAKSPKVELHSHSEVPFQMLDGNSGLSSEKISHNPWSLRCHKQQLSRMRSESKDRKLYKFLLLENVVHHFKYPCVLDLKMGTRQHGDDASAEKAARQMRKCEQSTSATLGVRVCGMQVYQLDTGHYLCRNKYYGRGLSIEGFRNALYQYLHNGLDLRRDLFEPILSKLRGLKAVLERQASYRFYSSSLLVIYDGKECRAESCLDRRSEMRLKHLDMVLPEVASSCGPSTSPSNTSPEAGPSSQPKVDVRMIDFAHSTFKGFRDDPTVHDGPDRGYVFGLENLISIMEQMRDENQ
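ADP-Glo luminescence measures ADP made by human IP6K1 during a 2 h RT reaction with ATP/IP6 (mix at 1.3 mM/130 uM); top library doses 57.5 and 19.1 uM final.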
SNCA expr inhib: SNCA gene expression inhibition | 0.17% of 140,000 active | HEK-293 SNCA-luciferase knock-in, luminescence, 24 h | Potency, µM (highest dose often 57.2 µM), without a hit: at the top dose activity change, negative = inhibition, hits mostly inhibitors;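 note: potency is the fitted concentration of half-maximal effect; plate controls were DMSO cells for no effect and cell-free wells for full effect; nearly all actives have a fitted effect of over 45% in size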
GPT2 inh: blocks human glutamate pyruvate transaminase 2. Recombinant GPT2, coupled pyruvate oxidase/HRP Amplex Red fluorescence. Q8TD30. 0.25% of 100,000 active. Potency, µM (highest dose often 57.7 µM), without a hit: at the top dose activity change, negative = inhibition, usual class: inhibitors; note: potency is the fitted concentration of half-maximal effect; % is set by controls: 0 for no effect and ±100 for the full control effect; nearly all actives have a fitted effect of over 60% in size
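Fluorescence read-out: pyruvate from GPT2 turnover coupled to pyruvate oxidase, HRP and Amplex Red (0.2mM ThPP, 0.2U/mL PO and HRP, 50uM Amplex final). Substrates 250uM a-KG, 2mM L-alanine; enzyme 10ng/uL; 30 min RT.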
GPT2 inh cnf: confirmation of human GPT2 inhibitors | shares compounds with GPT2 inh | GPT2 enzyme, coupled Amplex Red pyruvate fluorescence | Potency, µM, most hits filed as inhibitors | 90% of 95 active | AID 1671187
Numbers without * were called inactive; i = inactive; ? = inconclusive; . = no result shown; ! = not active in a repeat; [ ] = another dose, or the depositor's remark. An excerpt weighted towards active compounds, which were near 1% of everything screened. Unless noted, calls come from the whole dose curve; as a rule, active = well fitted curve in the direction sought with a large enough effect; inconclusive = small, poorly fitted or top-dose-only effect, or another doubt; inactive = no such curve, though single readings can be large; an effect the other way counts as inactive or inconclusive.

SMILES	SNCA viab count	IP6K1 inhibitor	SNCA expr inhib	GPT2 inh	GPT2 inh cnf
c1ccc(CCN2CCNc3cc(Nc4ccc(N5CCOCC5)cc4)ncc3C2)cc1	?	-1.3	16.7%[87.6 µM]	14.1µM*	6.27*
COC(=O)[C@@H]1Cc2c([nH]c3ccccc23)[C@H]2C[C@H](NCCN3CCOCC3)C[C@@H](c3ccc(F)cc3)N21	?	-12.1	-11.3%	i	.
Cc1ccc([S+](=O)([O-])N2CCN(c3nccc(Nc4ccccc4F)n3)CC2)cc1	7.5%[12.5 µM]	-4.0	-1.9%	i	.
COc1ccc(NC2CCCN(C(=O)c3ccccc3C(F)(F)F)C2)cc1OC (configuration not stated)	0.8%	9.6	6.8%	?	3.85*
CC(C)c1nc2c(c(-c3ccc(Cl)cc3)n1)CCN(Cc1ccc(F)cc1)CC2	-2.8%	12.5	6.3%	i	.
O=C(NCc1cccc(Cl)c1)c1ccc2nc(N3CCCCC3)sc2c1	-1.2%	-7.3	82.7%	.	.
O=C(NCc1ccccc1Cl)C1CCc2nnc(C3CCN([S+](=O)([O-])c4ccccc4Cl)CC3)n21 (configuration not stated)	6.2%	-6.4	2.8%	-5.0%	.
COCCNc1nc(-c2ccccc2C(F)(F)F)nc2ccccc12	-19.5%	.	-1.2%	.	.
O=C(CNC(=O)c1ccc(-c2cnc3ccccc3c2)cc1)NCc1ccc2c(c1)OCO2	.	9.9	.	.	.
CN(C)c1ccc2c(c1)CN(C(=O)c1cnn(C)c1)CCO2	2.9%	-6.0	-4.2%	1µM*	0.685*
OCCN(CCO)c1nc(N2CCCCC2)c2nc(N(CCO)CCO)nc(N3CCCCC3)c2n1	?	-13.8	-20.0%	6.31µM*!	1.72*
COc1cc(N2CCOCC2)ccc1Nc1ncc(F)c(Nc2ccccc2NS(C)(=O)=O)n1	-30.1%	2.8	.	3.16µM*	1.93*
CCOC(=O)N1CCC2(CC1)N=C(CCC(C)C)NC2=O	2.7%	11.5	?	-6.2%	.
CCCn1ncc(N2CCC(C(=O)N(CCCOC)Cc3ccc4c(c3)CCCN4CC)CC2)cc1=O	-22.8%	-3.9	-4.6%	10µM*	1.72*
COc1ccc(-c2ccc3nc(-c4cccc(Cl)c4)oc3c2)c(OC)c1OC	9.8%	-4.3	-7.4%	?	2.43*
Oc1ccccc1CN1CCNc2cnc(Nc3ccccc3)cc2C1	-17.8%[87.6 µM]	-15.8	?	6.31µM*	6.27*
CCOc1ccc(Cn2c(CNS(=O)(=O)c3ccc(CC)cc3)nc3cccnc32)cc1	-7.1%	-22.3	-3.5%	.	.
O=C(CC1CCCCN(Cc2ccccc2)C1=O)NCc1ccc(F)cc1F (configuration not stated)	7.6%	7.4	0.6%	-5.8%	.
CN1CCN(C)c2cc(Nc3ccc(N4CCOCC4)cc3)ncc2C1	.	.	.	.	7.03*
O=C1Nc2ccc(-c3ccc4c(c3)OCO4)cc2C(=O)N2CC[C@H](NC(=O)N3CCOCC3)[C@@H]12	3.0%	-7.6	10.1%	1.1%	.
Cc1cc(C)c(CNC(=O)c2cc(-c3cnn(C)c3)cc3c2OCCN3C)c(=O)[nH]1	-6.2%[87.6 µM]	-20.7	24.1%[87.6 µM]	i	.
O=C(Cc1ccccn1)N1CCc2nc(C3CC3)nc(-c3ccc(Cl)cc3)c2C1	-15.5%	-8.3	-1.0%	2.1%	.
Clc1ccc2c(c1)Nc1ccccc1S2	-16.0%[23.9 µM]	15.2	-42.4%[25.6 µM]	?	3.43*
Cc1cccn2c3c(c(=O)nc12)C(c1cccc(F)c1)CC(=O)N3 (configuration not stated)	22.7%	-0.8	36.8%	.	.
Cc1ccc(-c2cc3c(=O)n(CCNC(=O)c4cc(C5CC5)[nH]n4)ccn3n2)c(C)c1	-10.9%	-3.7	37.6%	i	.
